Bioassay records (PubChem BioAssay)
Sampled rows, rich in hits. Any-hit rate of the full collection: about 1.1%.
ugtP null kill: growth inhibition of ugtP-null S. aureus, primary screen, RN4220 ugtP deletion, OD600 | 16 h | growth inhibition, % (no concentration beside the values) | 0.54% of 330,000 active; in the data active = growth inhibition above about 68%;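 note: plate controls were untreated wells for no effect and antibiotic for full effect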
SSB-PriA inh: inhibitors of Klebsiella pneumoniae PriA binding to SSB C-terminal tail, primary screen, biochemical, AlphaScreen. AlphaScreen SSBct-PriA binding, biotinylated peptide. inhibition, % at 33 µM. 0.6% of 430,000 active. AID 1272365, 2023; in the data active = inhibition mostly above about 37%, no sharp cut-off; inactive = mostly below about 20%;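 note: plate controls were negative control peptide for no effect and reference peptide for full effect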
Mtb hypoxia inh: PubChem AID 1159583. M. tuberculosis hypoxia-regulated fluorescent reporter, fluorescence. fluorescence inhibition, % (concentration not given with the values). 0.1% of 300,000 active; in the data active = fluorescence inhibition mostly above about 23%, no sharp cut-off; inactive = mostly below about 17%
Sa RN4220 lethal: growth inhibition of S. aureus RN4220, primary screen, OD600; 16 h; 0.33% of 330,000 active; AID 1259311, 2017; inhibition, % (test concentration not listed); in the data active = inhibition above about 85%;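 note: plate controls were untreated cells for no effect and reference antibiotic for full effect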
The depositor's hits bear a star; · = no result given.

SMILES | ugtP null kill | SSB-PriA inh | Mtb hypoxia inh | Sa RN4220 lethal
COc1ccc(CC(=O)N2C[C@H]3C[C@H](C2)c2cccc(=O)n2C3)cc1 | · | -10 | · | ·
COc1ccc(OC)c(Nc2nc(CC(=O)Nc3cccc(C)c3C)cs2)c1 | · | 24* | · | ·
COc1cc2c(cc1OC)CN(S(=O)(=O)CCNC(=O)CSCc1ccccc1)CC2 | · | -8 | · | ·
CCN(CC)S(=O)(=O)c1ccc(C(=O)Nc2nnc(Cc3cccs3)o2)cc1 | · | 41 | · | ·
Cn1c(=O)c2c(nc(NCc3ccc4c(c3)OCO4)n2Cc2ccccc2Cl)n(C)c1=O | 4 | -7 | 8 | 2
Cc1cc(=O)oc2c(O)c(O)ccc12 | · | 3 | · | ·
O=C(O)c1cccc(-n2c(/C=C/c3ccccc3)nc3ccccc3c2=O)c1 | 100* | 7 | -3 | 97*
CC(C)=NNC(=S)NC(C)(C)C | · | 43* | · | ·
CC(C)c1cc(C(C)C)c(C(C)C)c([N+](=O)[O-])c1N | · | 35* | · | ·
COc1ccc(-c2c[n+](CC(=O)c3ccc(Cl)cc3)c3n2CCCCC3)cc1 | · | 7 | · | ·
CCCN1CCCc2cc(CCNC(=O)C(=O)Nc3ccccc3F)ccc21 | · | 43 | · | ·
Cc1ccc(S(=O)(=O)Nc2nc3ccc(N)cc3s2)cc1 | 84* | 3 | -10 | 9
CCCCCCn1c(=O)c(C(=O)Nc2nc(CC(=O)OCC)cs2)c(O)c2ccccc21 | 21 | -3 | · | 43
C=C1c2cccc(O)c2C(=O)C2C(=O)[C@]3(O)C(=O)C(C(N)=O)C(=O)C(N(C)C)C3C(O)C12 (some centres not stated) | 89 | · | · | 100*
COc1ccc(-c2nc3ccccn3c2NC2CCCCC2)cc1SC1CCCCC1 | 100* | 29 | 15 | 84
C/[N+]([O-])=C/c1ccnc2c1ccc1cccnc12 | · | 148* | · | ·
CCOc1cc(CNc2ccc(CNc3ncn[nH]3)cc2)ccc1OCc1ccccc1 | 74 | 43* | 10 | 12
Cn1c(-c2ccc(C#N)cc2)c(C#Cc2ccccc2)c2ccccc21 | · | -26 | · | ·
CCOC(=O)c1sc(NC(=O)CSc2cc(C)c3ccc(OC)cc3n2)c(C(=O)OCC)c1C | · | -21 | · | ·
CCCN1CCCc2cc(CCNC(=O)c3c(OC)cccc3OC)ccc21 | · | 80* | · | ·
CC(=O)OCC1=C(C(=O)O)N2C(=O)C(NC(=O)C(C)Cn3cc(Cl)cn3)C2SC1 (configuration not stated) | 100* | -4 | 17 | 100*
Cc1ccc(NC(=O)C2SC(=Nc3ccccc3)C(C(=O)Nc3ccc(Cl)cc3)=C2N)cc1 (configuration not stated) | -2 | 3 | 7 | -8
NC(=O)c1c(NC(=O)CCCC(=O)O)sc2c1CCCCCC2 | 1 | -4 | -17 | -2
O=Nc1c(-c2c(O)[nH]c3cc(Br)ccc23)[nH]c2ccccc12 | 100* | 24 | 26 | 100*
